Assay outcomes deposited in PubChem by The Scripps Research Institute Molecular Screening Center.
The list is not random: actives were taken first. Their share in the collection is about 2.3%.
M1 ag: activates human CHRM1 receptor; AID 588814; P11229; activation, % at 3 µM; CHO-K1 hM1, Fluo-8 calcium fluorescence, agonist mode; 0% DMSO, 100% acetylcholine EC100; 360,000 tested, 0.33% active;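 active means activation above the run's mean compound activation plus 3 SD, cut at about 16% in these data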;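 further: peak over basal fluorescence ratio within a 140 s kinetic read after compound addition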
Target sequence (P11229 whole entry, looked up): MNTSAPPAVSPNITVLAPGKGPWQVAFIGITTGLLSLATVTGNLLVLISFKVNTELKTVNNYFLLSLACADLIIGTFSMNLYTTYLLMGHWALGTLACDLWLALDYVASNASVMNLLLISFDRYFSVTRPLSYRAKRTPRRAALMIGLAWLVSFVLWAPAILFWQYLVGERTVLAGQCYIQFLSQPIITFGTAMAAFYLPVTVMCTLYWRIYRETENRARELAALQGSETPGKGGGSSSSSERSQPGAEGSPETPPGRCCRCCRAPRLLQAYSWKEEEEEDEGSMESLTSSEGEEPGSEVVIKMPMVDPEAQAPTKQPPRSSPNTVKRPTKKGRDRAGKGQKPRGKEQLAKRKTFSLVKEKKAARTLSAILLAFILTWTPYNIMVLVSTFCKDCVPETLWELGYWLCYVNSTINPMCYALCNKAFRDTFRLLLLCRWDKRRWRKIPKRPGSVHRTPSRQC
M1 antag: blocks human M1 muscarinic receptor; 360,000 tested, 1.3% active; CHO-K1 hM1, Fluo-8 calcium fluorescence, ACh EC80 antagonist; inhibition, % at 3 µM;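 active means percent inhibition above its own plate's cutoff, namely the mean of that plate's compound wells plus 3 SD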;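 further: peak over basal fluorescence ratio during 140 s after agonist addition; 0% = ACh EC80 plus DMSO and 100% = DMSO alone without agonist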
CHO-K1 Ca antag: M1 antagonist counterscreen hit in parental CHO-K1 cells. ATP-induced calcium, Fluo-8 fluorescence. inhibition, % at 3 µM. 360,000 tested, 0.6% active. AID 602250;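 active means inhibition above a per-plate cutoff, the plate's mean sample inhibition plus 3 SD, cut at about 24% in these data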;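 further: 0% = DMSO plus EC80 ATP and 100% = DMSO alone without ATP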
CHRM1 PAM: human CHRM1 positive allosteric modulation; P11229; CHO-K1 hM1, Fluo-8 calcium fluorescence, ACh EC20; 0% = ACh EC20, 100% = maximal ACh; activation, % at 3 µM; 360,000 tested, 0.088% active; in the data active means activation above about 19%, passing the limit was not always enough
CHO-K1 Ca PAM: nonselective activator or artifact in parental CHO-K1 calcium assay; activation, % at 3 µM; ATP EC20, Fluo-8 calcium fluorescence; 0% at ATP EC20, 100% at ATP max; 360,000 tested, 0.02% active;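 active means activation above the run cutoff, the mean activation of all test compounds plus 3 SD, cut at about 40% in these data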;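 further: peak over basal fluorescence ratio in a 140 s read after ATP addition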
CHO-K1 Ca ag: counter-screen for M1 agonists: effect in parental CHO-K1 cells; Fluo-8 calcium fluorescence; scaled to maximal ATP response, vehicle zero; 360,000 tested, 0.48% active; activation, % at 3 µM; in the data active means activation above about 15%;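 further: untransfected CHO-K1 host cells lacking M1 receptor as counterscreen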
* = called active by the depositor; . = no result shown.

SMILES | M1 ag | M1 antag | CHO-K1 Ca antag | CHRM1 PAM | CHO-K1 Ca PAM | CHO-K1 Ca ag
C=CCN1CC[C@]23c4c5ccc(O)c4OC2C(O)C=CC3[C@H]1C5 (stereo partly drawn) | -3 | 11 | 13 | -6 | -6 | 0
CC(=O)N1CCN(Cc2ccc(Cl)nc2)CC1 | -3 | -2 | -6 | 28* | 9 | 1
O=C(c1cc(=O)[nH]c2ccc(Br)cc12)N1CCC2(CC1)OCCO2 | -2 | -10 | 26* | 5 | -6 | 0
O=C(COC(=O)Cc1ccccc1)NCCNC(=O)COC(=O)Cc1ccccc1 | -2 | -8 | -3 | 4 | -4 | 0
O=C1NCN(c2ccccc2)C12CCN(C(c1ccnc3ccccc13)c1nnnn1-c1ccc3c(c1)OCCO3)CC2 (stereo not drawn) | -3 | -10 | -9 | -6 | 3 | 6
CC1CC2CC(=O)CCC2(C)C2CCC3(C)C(O)CCC3C12 (stereo not drawn) | -1 | 3 | -20 | -4 | 23 | 0
COC(=O)C1=C(c2ccc(F)cc2F)C[C@@H]2CC[C@H]1N2C | -9 | 84* | -25 | -33 | -3 | 1
CNC(C(=O)c1ccccc1)C(OC)c1ccc(C)cc1 (stereo not drawn) | -6 | -5 | -6 | 1 | 2 | 1
COc1ccc(CCNCc2c(OC)ccc3ccccc23)cc1 | -3 | -14 | -10 | 13 | 16 | 3
CC1(C)CCCN1CCC(C(N)=O)(c1ccccc1)c1ccccc1 | -8 | 99* | -17 | -29 | 26 | 2
CN1C2CCC1CC(OC(=O)c1cc(Cl)cc(Cl)c1)C2 (stereo not drawn) | -4 | 47* | -13 | -22 | 32 | 2
O=c1[nH]c(=S)n(CCC2=CCCCC2)c(O)c1C=NCCCn1ccnc1 | -5 | 30* | 25* | -17 | -6 | 0
C=Cn1ccnc1P(=S)(c1ccn(C)c1)c1nccn1C=C | -5 | -1 | 0 | 1 | 8 | 0
CC(C)Cc1nnc(NC(=O)CCC(=O)N2CCN(CCOC(c3ccccc3)c3ccccc3)CC2)s1 | -9 | -5 | -12 | -4 | 19 | 0
O=S(=O)(NC1CN2CCC1CC2)c1ccc(Cl)cc1 (stereo not drawn) | -12 | 25* | -8 | -19 | -11 | 1
O=C(Nc1ccncc1)c1cccn(Cc2ccccc2)c1=O | -12 | 8 | 11 | -1 | -12 | 32*
c1ccc(-c2ccc(CN3Cc4ccccc4-n4nncc4C3)cc2)cc1 | -2 | 36* | 2 | -19 | 4 | 8
COC(=O)C1=C(c2ccc(Cl)c(C(F)(F)F)c2)C[C@@H]2CC[C@H]1N2C | -8 | 32* | -3 | -30 | 8 | 0
Cc1ccc(/C=C2/C(=O)NC(=O)N(CC3CCCO3)C2=O)s1 (stereo not drawn) | -7 | -3 | 1 | 13 | 14 | 19*
CCCCOC(=O)c1ccccc1C(=O)OCCCC | -4 | 9 | -7 | -3 | 13 | 0
CC(C)CNC(=O)c1c(N)n(Cc2ccc3c(c2)OCO3)c2nc3ccccc3nc12 | -3 | 41* | -9 | -16 | 14 | 1
CCC1(CCC(C)C)C(=O)NC(=S)NC1=O | -4 | -14 | -11 | 11 | 19 | 0
COc1ccc(-[n+]2c(-c3ccccc3)cc(-c3ccc(C)cc3)cc2-c2ccccc2)cc1 | -6 | 86* | 14 | -30 | 2 | 13
C=CCCC1(CC(C)C)C(=O)NC(=S)NC1=O | -3 | -10 | -3 | 2 | 3 | 7
Clc1ccc(C(OCCN2CCCCC2)c2ccccc2)cc1 (stereo not drawn) | -6 | 96* | 0 | -27 | -8 | 1
SMILES | M1 ag | M1 antag | CHO-K1 Ca antag | CHRM1 PAM | CHO-K1 Ca PAM | CHO-K1 Ca ag
COC(=O)C1(F)C(=O)NC(=O)NC1O (stereo not drawn) | . | . | -11 | . | 3 | 1
CCNC(=O)NC(=O)C(C)OC(=O)c1c(C)nn(Cc2ccccc2)c1Cl (stereo not drawn) | -1 | -15 | -5 | 7 | 21 | 1
COc1ccc(C(=O)C2CCCN(Cc3ccc(F)cc3F)C2)cc1F (stereo not drawn) | -8 | 71* | -14 | -26 | 10 | 2
O=C1NC(=O)C(=Cc2ccc(-c3ccc(F)cc3O)o2)C(=O)N1 | 38* | 47* | -11 | 0 | 26 | 5
Cn1c(=O)n(CC(=O)N2CCC3(CC2)OCCO3)c(=O)c2ccccc21 | 3 | -64 | -19 | 25* | 18 | 0
C[N+](C)(C)CCc1ccc(O)cc1 | 35* | -7 | -2 | 0 | 15 | 1
C[C@@H]1CN([C@@H](C)CO)C(=O)CCCn2nncc2CO[C@@H]1CN(C)C(=O)Oc1ccccc1 | -4 | 0 | -5 | 2 | -3 | 0
COc1ccc(C(=O)C2CCCN(Cc3cccc(C)n3)C2)c(OC)c1 (stereo not drawn) | -7 | 46* | -21 | -23 | 25 | 5
Cc1nc2cc(-c3ccccc3)nn2c(C)c1CCC(=O)N1CCC2(CC1)OCCO2 | -1 | 3 | 24* | 2 | -7 | 0
COc1ccc(-c2cc(-c3ccccc3)[n+](C)c(-c3ccccc3)c2)cc1 | -12 | 13 | 6 | -11 | -6 | 0
CN1C2CCC1CC(OC(c1ccccc1)c1ccccc1N)C2 (stereo not drawn) | -6 | 99* | -10 | -26 | 11 | 1
CC(C)N(CCC(C(N)=O)(c1ccccc1)c1ccccn1)C(C)C (stereo not drawn) | -7 | 21 | 16 | -22 | 1 | 0
C[C@H](CO)N1C[C@H](C)[C@@H](CN(C)C(=O)Oc2ccc3ccccc3c2)OCc2cnnn2CCCC1=O | -11 | -1 | -5 | -1 | 15 | 1
O=C(c1cc2cc(Cl)ccc2[nH]1)N1CCC2(CC1)OCCO2 | 1 | -10 | -7 | 20 | 2 | 1
COC(=O)CC(NC(=S)N1CC2C[C@@H](C1)Cn1c2cccc1=O)C(=O)OC (stereo partly drawn) | 0 | -6 | -16 | 2 | 0 | 1
Oc1ccccc1-[n+]1c(-c2ccccc2)cc(-c2ccccc2)cc1-c1ccccc1 | -8 | 30 | -7 | -22 | 6 | 0
O=c1[nH]c(O)c(C=NC2CCCCC2)c(=O)[nH]1 | -2 | 2 | -9 | 26* | 7 | 0
